Laboratory results published in PubChem BioAssay (NCATS).
Inconclusive results are not listed. The source made the active and inactive calls. Unless noted, the call rests on the fitted dose curve; in most records, active means well fitted curve in the direction sought with a large enough effect; inconclusive means small, poorly fitted or top-dose-only effect, or another doubt; inactive means no such curve, though single readings can be large; an effect the other way counts as inactive or inconclusive.

Assays:
[1] = target: Lysosomal acid glucosylceramidase (Homo sapiens) (UniProt P04062); assay: Glucocerebrosidase-p2 (AID 348; in the data active means potency below about 10 µM; further: potency means the concentration at half of the fitted maximal effect); conditions: purified GBA, blue fluorogenic substrate, 40 min
Chain of Lysosomal acid glucosylceramidase (Homo sapiens) (P04062 whole entry, looked up): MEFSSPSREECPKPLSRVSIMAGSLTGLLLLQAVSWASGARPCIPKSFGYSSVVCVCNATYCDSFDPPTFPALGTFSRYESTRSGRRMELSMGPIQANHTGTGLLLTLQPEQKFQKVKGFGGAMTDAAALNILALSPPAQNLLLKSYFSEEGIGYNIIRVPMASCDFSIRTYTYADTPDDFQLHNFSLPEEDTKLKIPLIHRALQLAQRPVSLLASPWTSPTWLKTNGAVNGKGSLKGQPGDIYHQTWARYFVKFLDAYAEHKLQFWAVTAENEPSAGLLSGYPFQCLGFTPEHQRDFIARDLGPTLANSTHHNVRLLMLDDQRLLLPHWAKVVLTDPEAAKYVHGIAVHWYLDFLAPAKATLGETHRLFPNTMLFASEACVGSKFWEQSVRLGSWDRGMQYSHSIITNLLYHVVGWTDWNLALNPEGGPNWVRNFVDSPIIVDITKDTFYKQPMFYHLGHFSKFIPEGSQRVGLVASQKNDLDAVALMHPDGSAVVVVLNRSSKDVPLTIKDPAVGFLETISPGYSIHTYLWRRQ
Summary of the method: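 Compounds titrated from 0.6 nM upwards against 0.2 nM enzyme in pH 5.9 citric acid/KH2PO4, taurocholate, tween-20; blue fluorogenic substrate 80 uM, 40 min room temperature, stopped and read Ex 365/Em 440 for AC50.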

[2] = AP1 Signaling Pathway (AID 357; active means well fitted curve in either direction with a large enough effect, not every such curve was filed as active;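 further: ME-180 reporter cells stimulated with EGF at its EC50 level; on the % scale 0 is the no-effect control and ±100 the full control effect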); conditions: ME-180 AP-1-bla reporter, EGF-induced, beta-lactamase ratio, 5 h; at 7.69 µM (top of the series) unless noted
Summary of the method: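 Titration-series screen for positive or negative modulators of EC50 EGF-induced signaling in ME-180 cells carrying an AP-1-driven beta-lactamase reporter. After 5 hours at 37 degrees Celsius, CCF4 460nm/530nm emission ratio gave %Activity; AC50 values derived.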

[3] = target: Cytochrome P450 1A2 (Homo sapiens) (UniProt P05177); assay: p450-cyp1a2 (AID 410; calls by dose curve; further: potency means the concentration at half of the fitted maximal effect); conditions: recombinant CYP1A2, luciferin-ME demethylation, luminescence; series mostly up to 57 µM
Chain of Cytochrome P450 1A2 (Homo sapiens) (P05177 whole entry, looked up): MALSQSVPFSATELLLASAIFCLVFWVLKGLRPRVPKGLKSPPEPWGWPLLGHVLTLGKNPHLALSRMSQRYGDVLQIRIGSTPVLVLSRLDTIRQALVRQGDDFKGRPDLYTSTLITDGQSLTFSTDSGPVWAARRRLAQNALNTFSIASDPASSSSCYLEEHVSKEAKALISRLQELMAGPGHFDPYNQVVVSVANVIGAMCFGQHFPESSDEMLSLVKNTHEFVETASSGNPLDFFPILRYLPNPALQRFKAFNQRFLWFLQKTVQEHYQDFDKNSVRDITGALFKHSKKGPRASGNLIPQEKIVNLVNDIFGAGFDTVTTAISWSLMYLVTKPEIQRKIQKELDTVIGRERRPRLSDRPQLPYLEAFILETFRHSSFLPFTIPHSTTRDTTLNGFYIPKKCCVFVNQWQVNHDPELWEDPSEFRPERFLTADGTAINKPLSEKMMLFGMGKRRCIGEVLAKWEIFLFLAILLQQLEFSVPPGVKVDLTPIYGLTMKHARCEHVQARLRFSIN
Summary of the method: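 Luminescent readout of luciferin formed from Luciferin-ME by human CYP1A2; data normalized against complete inhibition by 57 uM furafylline. Enzyme 20nM, substrate 100uM at Km, 100mM KPO4 buffer, 60 min reaction at room temperature.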

[4] = NFAT Signaling Pathway (AID 444; active means well fitted curve in either direction with a large enough effect, not every such curve was filed as active;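 further: carbachol stimulus at about its EC50 of 1 µM final; on the % scale 0 is the no-effect control and ±100 the full control effect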); conditions: Jurkat NFAT-bla M1, carbachol, beta-lactamase ratio, 5 h; at 7.69 µM (top of the series) unless noted
Summary of the method: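 Jurkat cells carrying an NFAT-driven β-lactamase reporter and co-transfected muscarinic M1 receptor were treated with compound plus carbachol (1 uM final, an EC50 level) for 5 h at 37 °C. CCF4 loading followed for 1 h at RT; 460/530 nm ratio gave %activity.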

[5] = Stat Signaling Pathway (AID 446; active means well fitted curve in either direction with a large enough effect, not every such curve was filed as active;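 further: ME-180 cervical cancer cells given 40 pM IL-6 alongside compound; SIE-controlled beta-lactamase reporter measured as 460/530 nm FRET emission ratio; on the % scale 0 is the no-effect control and ±100 the full control effect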); conditions: ME-180 SIE beta-lactamase reporter, IL-6 stimulated, 5 h; at 7.69 µM (top of the series) unless noted
Summary of the method: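 ME-180 cells carrying a SIE-driven beta-lactamase reporter are stimulated with 40 pM IL-6 for 5 h at 37C in the presence of compound. The 460/530 nm FRET substrate ratio is read after 2.5 h at RT. Data are normalised to 300 pM IL-6 and to 125 nM JAK inhibitor controls.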

[6] = target: Glucocorticoid receptor (Homo sapiens) (UniProt P04150); assay: GR-GFP Redistribution (AID 450;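 active means compounds whose dose series gives a full or clear partial fitted curve of increased nuclear translocation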; further: potency means the concentration at half of the fitted maximal effect); conditions: U2OS GR-GFP nuclear translocation, laser cytometry, 2 h
Chain of Glucocorticoid receptor (Homo sapiens) (P04150 whole entry, looked up, the tested form may be a part): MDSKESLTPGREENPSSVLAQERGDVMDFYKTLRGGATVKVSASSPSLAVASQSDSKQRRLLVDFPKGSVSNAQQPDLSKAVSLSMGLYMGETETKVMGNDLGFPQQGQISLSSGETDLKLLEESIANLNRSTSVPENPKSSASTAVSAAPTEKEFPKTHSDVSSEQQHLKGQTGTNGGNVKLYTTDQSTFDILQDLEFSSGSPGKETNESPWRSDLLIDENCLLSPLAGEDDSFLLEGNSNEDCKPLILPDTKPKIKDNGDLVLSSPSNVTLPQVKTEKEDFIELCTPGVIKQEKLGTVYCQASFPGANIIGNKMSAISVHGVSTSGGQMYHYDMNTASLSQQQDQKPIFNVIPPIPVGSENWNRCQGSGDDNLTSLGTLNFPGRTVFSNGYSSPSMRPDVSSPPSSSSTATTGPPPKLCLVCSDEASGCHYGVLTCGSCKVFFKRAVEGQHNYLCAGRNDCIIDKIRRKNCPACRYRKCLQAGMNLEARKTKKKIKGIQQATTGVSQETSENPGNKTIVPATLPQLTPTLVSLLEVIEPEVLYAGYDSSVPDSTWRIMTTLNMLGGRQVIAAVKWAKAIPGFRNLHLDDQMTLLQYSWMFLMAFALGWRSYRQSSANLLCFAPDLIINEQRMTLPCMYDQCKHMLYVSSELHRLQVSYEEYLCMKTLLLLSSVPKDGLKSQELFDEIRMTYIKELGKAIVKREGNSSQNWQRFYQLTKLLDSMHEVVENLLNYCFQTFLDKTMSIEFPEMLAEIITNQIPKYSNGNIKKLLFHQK

[7] = target: Glucocorticoid receptor (Homo sapiens) (UniProt P04150); assay: GR-EFC Redistribution (AID 451; calls by dose curve; further: potency means the concentration at half of the fitted maximal effect); conditions: CHO-K1 GR-EFC translocation, beta-gal luminescence, 2 h
Summary of the method: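 CHO-K1 cells stably expressing nuclear-localized β-gal enzyme acceptor and GR fused C-terminally to the enzyme donor fragment; ligand-driven nuclear translocation restores β-gal by complementation. Compounds titrated up to 46 uM final, 2 h at 37 °C; luminescence read.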

[8] = target: Mitogen-activated protein kinase 10 (Mus musculus) (UniProt Q61831); assay: JNK3 AlphaScreen Assay (AID 530; active means well fitted curve in either direction with a large enough effect, not every such curve was filed as active;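 further: kinase came from lysate of stimulated human HepG2 cells; signal reports phosphorylation of biotinylated GST-cJun 1-79 at Ser73 with 10 µM ATP; on the % scale 0 is the no-effect control and ±100 the full control effect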); conditions: JNK3 lysate, c-Jun phosphorylation; series mostly up to 57.1 µM
Summary of the method: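 Inhibitors reduce antibody binding to phosphorylated biotin-cJun, lowering AlphaScreen luminescence. Lysates from HepG2 cells pre-activated by IL-1beta plus TNF-alpha supplied JNK3; compounds were titrated.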

[9] = target: Cytochrome P450 3A4 (Homo sapiens) (UniProt P08684); assay: qHTS Assay for Inhibitors and Substrates of Cytochrome P450 3A4 (AID 884); conditions: recombinant CYP3A4, Luciferin-PPXE luminescence; series mostly up to 57.1 µM; further: potency means the concentration at half of the fitted maximal effect; nearly all actives have a fitted effect of over 50% in size
Chain of Cytochrome P450 3A4 (Homo sapiens) (P08684 whole entry, looked up): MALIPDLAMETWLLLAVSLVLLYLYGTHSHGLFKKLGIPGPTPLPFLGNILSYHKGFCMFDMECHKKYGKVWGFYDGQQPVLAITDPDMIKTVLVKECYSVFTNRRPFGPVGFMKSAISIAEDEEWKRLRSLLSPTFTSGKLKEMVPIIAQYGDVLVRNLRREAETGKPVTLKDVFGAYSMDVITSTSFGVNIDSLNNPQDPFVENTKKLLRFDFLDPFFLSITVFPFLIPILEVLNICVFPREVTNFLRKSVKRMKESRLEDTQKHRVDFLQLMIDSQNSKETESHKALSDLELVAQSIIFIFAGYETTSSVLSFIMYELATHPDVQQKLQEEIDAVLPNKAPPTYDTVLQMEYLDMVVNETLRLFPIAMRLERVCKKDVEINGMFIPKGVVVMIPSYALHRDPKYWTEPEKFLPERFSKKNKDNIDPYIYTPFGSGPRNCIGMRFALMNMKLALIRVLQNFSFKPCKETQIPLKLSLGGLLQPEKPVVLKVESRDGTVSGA
Summary of the method: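 20 nM human CYP3A4 with 25 uM Luciferin-PPXE (at KM) in 200 mM KPO4, preincubated 10 min with compound; NADPH regeneration started a 60 min RT reaction. Luciferin detected by luminescence, normalized to 57 uM ketoconazole as full inhibition.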

[10] = target: Cytochrome P450 3A4 (Homo sapiens) (UniProt P08684); assay: qHTS Assay for Activators of Cytochrome P450 3A4 (AID 885); conditions: recombinant CYP3A4, Luciferin-PPXE luminescence, 60 min; series mostly up to 57.1 µM; further: nearly all actives have a fitted effect of over 65% in size
Summary of the method: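 Human CYP3A4 (20 nM) with Luciferin-PPXE at 25 uM (its KM) in 200 mM KPO4; 10 min compound preincubation, then NADPH regeneration and 60 min reaction at RT. Luciferin read by luminescence; normalized to 57 uM ketoconazole full inhibition.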

[11] = target: Dual specificity protein kinase CLK4 (Homo sapiens) (UniProt Q9HAZ1); assay: qHTS Assay for Inhibitors of CDC-like Kinase 4 (Kinase-Glo Assay) (AID 1770); conditions: recombinant Clk4, Kinase-Glo ATP depletion luminescence; series mostly up to 66.7 µM; further: nearly all actives have a fitted effect of over 65% in size; further: potency means the concentration at half of the fitted maximal effect
Chain of Dual specificity protein kinase CLK4 (Homo sapiens) (Q9HAZ1 whole entry, looked up): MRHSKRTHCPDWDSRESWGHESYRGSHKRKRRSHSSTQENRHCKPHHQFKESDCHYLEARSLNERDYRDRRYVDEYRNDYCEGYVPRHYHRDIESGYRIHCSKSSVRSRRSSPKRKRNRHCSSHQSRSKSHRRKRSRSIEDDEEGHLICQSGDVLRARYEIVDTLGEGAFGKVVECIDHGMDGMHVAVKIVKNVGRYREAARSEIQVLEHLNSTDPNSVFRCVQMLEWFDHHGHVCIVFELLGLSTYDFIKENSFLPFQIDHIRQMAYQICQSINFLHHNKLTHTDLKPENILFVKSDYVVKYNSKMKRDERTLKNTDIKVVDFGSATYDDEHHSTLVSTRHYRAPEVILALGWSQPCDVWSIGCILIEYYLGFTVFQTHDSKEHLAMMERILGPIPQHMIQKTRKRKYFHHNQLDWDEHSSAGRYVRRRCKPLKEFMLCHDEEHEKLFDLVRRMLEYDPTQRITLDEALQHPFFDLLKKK
Summary of the method: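 Readout: Kinase-Glo luminescence from ATP left after a 4.5 h room-temperature reaction of 25 nM Clk4 with 100 uM RS peptide and 1 uM ATP (final). Buffer: 25 mM Tris pH 7.5, 10 mM MgCl2.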

[12] = target: Dual specificity protein kinase CLK4 (Homo sapiens) (UniProt Q9HAZ1); assay: qHTS Assay for Inhibitors of CDC-like Kinase 4 (ADP-Glo Assay) (AID 1771); conditions: recombinant CLK4, ADP-Glo luminescence; series mostly up to 80 µM; further: nearly all actives have a fitted effect of over 70% in size; further: potency means the concentration at half of the fitted maximal effect
Summary of the method: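 Luminescence from ADP-Glo reports ADP produced by 25 nM Clk4 acting on 100 uM RS repeat peptide with 1 uM ATP over 1 hr at room temperature; residual ATP is depleted before ADP is converted to ATP for detection.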

[13] = target: Ubiquitin carboxyl-terminal hydrolase 1 (Homo sapiens) (UniProt O94782); assay: Inhibitors of USP1/UAF1: Pilot qHTS (AID 504865); conditions: purified USP1/UAF1, Ub-rhodamine cleavage fluorescence; series mostly up to 54.9 µM;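 further: rhodamine fluorescence freed from ubiquitin-rhodamine substrate followed over time; top concentration of the series differs between compounds; on the % scale 0 is the no-effect control and ±100 the full control effect; nearly all actives have a fitted effect of over 35% in size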
Chain of Ubiquitin carboxyl-terminal hydrolase 1 (Homo sapiens) (O94782 whole entry, looked up): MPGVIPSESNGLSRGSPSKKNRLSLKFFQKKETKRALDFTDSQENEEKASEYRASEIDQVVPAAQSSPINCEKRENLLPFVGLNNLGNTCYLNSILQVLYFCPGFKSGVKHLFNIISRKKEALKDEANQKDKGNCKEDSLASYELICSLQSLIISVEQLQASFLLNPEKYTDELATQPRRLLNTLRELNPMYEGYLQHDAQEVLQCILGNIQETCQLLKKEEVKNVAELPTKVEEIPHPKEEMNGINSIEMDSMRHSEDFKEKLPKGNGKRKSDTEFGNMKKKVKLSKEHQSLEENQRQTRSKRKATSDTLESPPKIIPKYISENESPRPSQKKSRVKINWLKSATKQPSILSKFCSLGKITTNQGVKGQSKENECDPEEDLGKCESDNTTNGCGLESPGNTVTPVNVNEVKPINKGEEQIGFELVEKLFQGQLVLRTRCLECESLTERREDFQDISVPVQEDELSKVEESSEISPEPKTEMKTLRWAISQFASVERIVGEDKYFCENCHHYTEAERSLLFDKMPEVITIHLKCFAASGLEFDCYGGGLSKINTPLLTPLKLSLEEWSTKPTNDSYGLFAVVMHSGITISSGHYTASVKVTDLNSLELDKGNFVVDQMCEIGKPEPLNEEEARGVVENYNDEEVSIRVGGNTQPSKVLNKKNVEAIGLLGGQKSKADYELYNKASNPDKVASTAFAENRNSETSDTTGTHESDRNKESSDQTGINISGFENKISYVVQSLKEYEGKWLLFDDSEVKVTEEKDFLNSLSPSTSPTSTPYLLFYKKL
Summary of the method: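 1nM USP1/UAF1 + cpd, 15 min RT; start w/ Ub-Rho 150nM final; kinetic FL 480/540 nm, 6 reads q60 s. Buffer 50mM HEPES pH 7.8, 0.5mM EDTA, 1mM TCEP, 0.01% Tween-20, 0.1 mg/ml BSA.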

[14] = Primary qHTS for small molecule stabilizers of the endoplasmic reticulum resident proteome: Secreted ER Calcium Modulated Protein (SERCaMP) assay (AID 1508630); conditions: SH-SY5Y GLuc-SERCaMP (Gaussia luciferase released on ER calcium loss) secretion, thapsigargin, luminescence; series mostly up to 38.4 µM; further: on the % scale 0 is the no-effect control and ±100 the full control effect
Summary of the method: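 GLuc-SERCaMP-expressing SH-SY5Y cells, pretreated 16 h with compound, are challenged with thapsigargin to empty ER calcium stores; after 4 h, coelenterazine is added directly to the medium and luminescence is imaged.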

[15] = target: 3',5'-cyclic-AMP phosphodiesterase 4B (Homo sapiens) (UniProt Q07343); assay: qHTS Assay for Inhibitors of PDE-IV (AID 607; active means well fitted activation curve with a large enough effect in the main read-out, with a control signal flat, not every such curve was filed as active; further: % of control where 0% means no effect); conditions: HEK293 ACTOne CNG channel cells, membrane potential fluorescence; series mostly up to 22.9 µM
Chain of 3',5'-cyclic-AMP phosphodiesterase 4B (Homo sapiens) (Q07343 whole entry, looked up): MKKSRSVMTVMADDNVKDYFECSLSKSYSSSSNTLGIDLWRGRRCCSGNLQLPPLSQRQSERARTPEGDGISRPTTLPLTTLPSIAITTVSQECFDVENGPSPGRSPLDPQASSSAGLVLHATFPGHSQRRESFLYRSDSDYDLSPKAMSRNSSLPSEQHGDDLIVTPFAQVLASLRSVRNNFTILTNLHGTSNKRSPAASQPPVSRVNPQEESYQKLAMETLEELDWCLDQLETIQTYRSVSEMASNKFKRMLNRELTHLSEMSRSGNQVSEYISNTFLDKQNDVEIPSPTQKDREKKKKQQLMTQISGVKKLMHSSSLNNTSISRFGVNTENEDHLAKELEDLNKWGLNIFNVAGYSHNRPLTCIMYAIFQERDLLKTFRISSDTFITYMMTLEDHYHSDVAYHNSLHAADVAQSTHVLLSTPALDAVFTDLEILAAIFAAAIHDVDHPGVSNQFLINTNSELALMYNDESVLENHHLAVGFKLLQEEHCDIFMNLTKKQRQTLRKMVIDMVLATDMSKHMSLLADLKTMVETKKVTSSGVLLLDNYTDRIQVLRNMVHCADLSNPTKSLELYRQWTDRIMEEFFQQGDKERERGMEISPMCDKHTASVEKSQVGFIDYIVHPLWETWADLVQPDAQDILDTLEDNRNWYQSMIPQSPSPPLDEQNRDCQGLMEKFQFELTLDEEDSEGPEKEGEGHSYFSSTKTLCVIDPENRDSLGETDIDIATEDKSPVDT
Summary of the method: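 HEK293 ACTOne cells with CNG channel (1000/well), endogenous PDE4; membrane potential dye, compounds up to 22.9 uM final. Fluorescence Ex 535/Em 590; RO 20-1724 (100 uM final) as reference.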

[16] = target: Cytochrome P450 2C19 (Homo sapiens) (UniProt P33261); assay: qHTS Assay for Inhibitors and Substrates of Cytochrome P450 2C19 (AID 899); conditions: recombinant CYP2C19, luciferin-H EGE luminescence; series mostly up to 57.1 µM; further: potency means the concentration at half of the fitted maximal effect; nearly all actives have a fitted effect of over 60% in size
Chain of Cytochrome P450 2C19 (Homo sapiens) (P33261 whole entry, looked up): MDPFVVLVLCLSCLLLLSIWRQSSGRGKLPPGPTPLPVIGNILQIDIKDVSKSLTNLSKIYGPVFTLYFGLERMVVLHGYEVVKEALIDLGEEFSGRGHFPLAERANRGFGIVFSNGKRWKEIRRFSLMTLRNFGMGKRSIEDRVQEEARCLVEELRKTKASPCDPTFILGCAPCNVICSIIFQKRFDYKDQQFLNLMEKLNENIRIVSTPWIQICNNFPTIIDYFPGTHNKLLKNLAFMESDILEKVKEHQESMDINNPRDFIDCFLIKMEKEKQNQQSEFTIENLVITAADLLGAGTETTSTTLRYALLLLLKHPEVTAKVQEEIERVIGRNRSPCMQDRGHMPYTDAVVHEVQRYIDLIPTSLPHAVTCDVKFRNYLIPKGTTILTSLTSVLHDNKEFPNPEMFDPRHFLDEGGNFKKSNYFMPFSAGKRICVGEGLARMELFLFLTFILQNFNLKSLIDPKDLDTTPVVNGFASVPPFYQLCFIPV
Summary of the method: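 In 50mM KPO4, the reaction held 5nM enzyme and KM-level (10uM) Luciferin-H EGE; it ran 60 min at 37C after NADPH regeneration and a 10 min compound preincubation. Luminescence values were scaled to 57uM ketoconazole as complete inhibition.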

CS(=O)(=O)Nc1cccc(-c2nc(NCc3ccccc3)c3ccccc3n2)c1
inactive: Potency [1] > 11.4 µM | activity change, negative = inhibition [2] -10.8% | activity change, negative = inhibition [4] 7.92% | activity, negative = inhibition [5] -10.7% | Potency [6] > 46 µM | Potency [7] > 46 µM | Potency [8] | Potency [10] | Potency [13] | outcome [14]
active: Potency [3] 2.51 µM | Potency [9] 3.16 µM | Potency [11] 31.6 µM | Potency [12] 28.2 µM

CNc1nc(-c2ccoc2)nc2ccccc12
active: Potency [3] 0.398 µM
inactive: Potency [1] > 11.4 µM | activity change, negative = inhibition [2] 0.93% | activity change, negative = inhibition [4] -22.3% | activity, negative = inhibition [5] 8.64% | Potency [6] > 46 µM | Potency [7] > 46 µM | Potency [8] | Potency [15] | Potency [10] | Potency [11] | Potency [12] | outcome [14]

Cn1c(=O)c(-c2ccc(F)cc2)nc2cnc(Nc3ccccc3)nc21
inactive: Potency [1] > 11.4 µM | activity change, negative = inhibition [2] 4.86% | activity change, negative = inhibition [4] -9.42% | activity, negative = inhibition [5] -5.13% | Potency [6] > 9.22 µM | Potency [7] > 46 µM | Potency [8] | Potency [11] | Potency [12] | Potency [13] | outcome [14]

FC(F)(F)c1ccccc1-c1ccc2ncnc(NC3CC3)c2c1
inactive: Potency [1] > 11.4 µM | activity change, negative = inhibition [2] 10% | activity, negative = inhibition [5] -18.8% | Potency [6] > 46 µM | Potency [7] > 46 µM | Potency [8] | Potency [10] | Potency [13] | outcome [14]
active: Potency [3] 0.316 µM | Potency [9] 1.58 µM | Potency [16] 2 µM | Potency [11] 25.1 µM | Potency [12] 25.1 µM

CC(=O)NCCNc1ncnc2ccc(-c3ccccc3C#N)cc12
active: Potency [3] 3.98 µM | Potency [11] 14.1 µM | Potency [12] 14.1 µM
inactive: Potency [1] > 11.4 µM | activity change, negative = inhibition [2] -5.09% | activity, negative = inhibition [5] 6.69% | Potency [6] > 46 µM | Potency [7] > 46 µM | Potency [8] | Potency [15] | Potency [10] | Potency [13] | outcome [14]

COc1ccc2[nH]cc(CCNc3cc(-c4cccnc4)ncn3)c2c1
inactive: Potency [1] > 11.4 µM | activity change, negative = inhibition [2] -10.1% | activity change, negative = inhibition [4] 15.6% | activity, negative = inhibition [5] -2.74% | Potency [6] > 46 µM | Potency [7] > 46 µM | Potency [15] | Potency [10] | Potency [13] | outcome [14]
active: Potency [3] 3.16 µM | Potency [9] 3.98 µM | Potency [11] 14.1 µM | Potency [12] 15.8 µM
